# Measured values from PMC12820563, “FoxP3 forms a head-to-head dimer in vivo and stabilizes its multimerization on adjacent microsatellites”.
# The full ranking holds about 16,000 sequences; the median of “rpm ratio (pull-down/input)” is about 0.94, and the highest 2% start at about 1.7. This is one part of a sample in which the highest values are shown more often than they occur.
# Biological target: T1, MBP-FoxP1dN (Mus musculus, UniProt P58462 326-579)
# T1 sequence: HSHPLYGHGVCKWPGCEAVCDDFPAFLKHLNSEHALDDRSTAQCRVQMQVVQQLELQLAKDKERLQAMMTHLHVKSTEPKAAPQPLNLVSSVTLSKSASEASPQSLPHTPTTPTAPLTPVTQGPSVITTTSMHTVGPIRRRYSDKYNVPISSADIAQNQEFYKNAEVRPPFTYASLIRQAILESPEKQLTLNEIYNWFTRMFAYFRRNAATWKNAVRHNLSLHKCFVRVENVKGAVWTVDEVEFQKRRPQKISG
# Assay: PD-seq (MBP pull-down with sequencing); 20 mM Tris-HCl pH 7.5, 100 mM NaCl, 1.5 mM MgCl2, 0.4 uM protein, 0.1 uM dsDNA library, 30 min, room temperature, amylose pull-down; high values mean tight binding
# Settings: protein: recombinant; tags: His6-MBP; chain copies: 2; dsDNA, one strand shown
# Summary of the method: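 A degenerate double-stranded DNA library, filled in with Klenow, was added at 0.1 µM to 0.4 µM His6-MBP-tagged mouse FoxP3 or FoxP1 fragment lacking the N-terminus, expressed in E. coli. Incubation lasted 30 min at room temperature in Tris pH 7.5 buffer with NaCl and MgCl2, after which complexes were collected on amylose resin, washed three times, digested with proteinase K to free the DNA, barcoded by PCR and sequenced by Illumina. Binding is the pooled-replicate reads-per-million enrichment of pull-down over input.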
row,Sequence,binding signal
1,GATGATTGTTCTCCCAGCTGATGAATTCGTCCCCTCGAGTAAACAAATTTTCCTAATCTTTCTGTTCAAGCGCCATCTAC,0.772 RPM ratio (pull-down/input)
2,GATGATTGTTCTCCCAGCTGATGAATTCTATTTGTCGAGTAAACAAATTTTCCTAATCTTTCTGTTCAAGCGCCATCTAC,2.3 RPM ratio (pull-down/input)
3,GATGATTGTTCTCCCAGCTGATGAATTAAAGGTTTCGAGTAAACAAATTTTCCTAATCTTTCTGTTCAAGCGCCATCTAC,0.867 RPM ratio (pull-down/input)
4,GATGATTGTTCTCCCAGCTGATGAATTATTTTTTTCGAGTAAACAAATTTTCCTAATCTTTCTGTTCAAGCGCCATCTAC,1.5 RPM ratio (pull-down/input)
5,GATGATTGTTCTCCCAGCTGATGAATTGTTGATGTCGAGTAAACAAATTTTCCTAATCTTTCTGTTCAAGCGCCATCTAC,2.27 RPM ratio (pull-down/input)
6,GATGATTGTTCTCCCAGCTGATGAATTCCAAGTATCGAGTAAACAAATTTTCCTAATCTTTCTGTTCAAGCGCCATCTAC,0.949 RPM ratio (pull-down/input)
7,GATGATTGTTCTCCCAGCTGATGAATTGTTATCATCGAGTAAACAAATTTTCCTAATCTTTCTGTTCAAGCGCCATCTAC,1.73 RPM ratio (pull-down/input)
8,GATGATTGTTCTCCCAGCTGATGAATTCTGTACTTCGAGTAAACAAATTTTCCTAATCTTTCTGTTCAAGCGCCATCTAC,0.932 RPM ratio (pull-down/input)
9,GATGATTGTTCTCCCAGCTGATGAATTATATATTTCGAGTAAACAAATTTTCCTAATCTTTCTGTTCAAGCGCCATCTAC,1.06 RPM ratio (pull-down/input)
10,GATGATTGTTCTCCCAGCTGATGAATTGGTACCTTCGAGTAAACAAATTTTCCTAATCTTTCTGTTCAAGCGCCATCTAC,0.97 RPM ratio (pull-down/input)
11,GATGATTGTTCTCCCAGCTGATGAATTATCTATATCGAGTAAACAAATTTTCCTAATCTTTCTGTTCAAGCGCCATCTAC,1.14 RPM ratio (pull-down/input)
12,GATGATTGTTCTCCCAGCTGATGAATTCGCAAATTCGAGTAAACAAATTTTCCTAATCTTTCTGTTCAAGCGCCATCTAC,0.933 RPM ratio (pull-down/input)
13,GATGATTGTTCTCCCAGCTGATGAATTCACGGGTTCGAGTAAACAAATTTTCCTAATCTTTCTGTTCAAGCGCCATCTAC,0.766 RPM ratio (pull-down/input)
14,GATGATTGTTCTCCCAGCTGATGAATTATCAACATCGAGTAAACAAATTTTCCTAATCTTTCTGTTCAAGCGCCATCTAC,2.09 RPM ratio (pull-down/input)
15,GATGATTGTTCTCCCAGCTGATGAATTCTATACGTCGAGTAAACAAATTTTCCTAATCTTTCTGTTCAAGCGCCATCTAC,0.962 RPM ratio (pull-down/input)
16,GATGATTGTTCTCCCAGCTGATGAATTACCGTGGTCGAGTAAACAAATTTTCCTAATCTTTCTGTTCAAGCGCCATCTAC,0.89 RPM ratio (pull-down/input)
17,GATGATTGTTCTCCCAGCTGATGAATTGTTATTATCGAGTAAACAAATTTTCCTAATCTTTCTGTTCAAGCGCCATCTAC,3.14 RPM ratio (pull-down/input)

row,Sequence,binding signal
1,GATGATTGTTCTCCCAGCTGATGAATTTCGCAGGTCGAGTAAACAAATTTTCCTAATCTTTCTGTTCAAGCGCCATCTAC,0.789 RPM ratio (pull-down/input)
2,GATGATTGTTCTCCCAGCTGATGAATTAACATCATCGAGTAAACAAATTTTCCTAATCTTTCTGTTCAAGCGCCATCTAC,1.31 RPM ratio (pull-down/input)
3,GATGATTGTTCTCCCAGCTGATGAATTTTTACAATCGAGTAAACAAATTTTCCTAATCTTTCTGTTCAAGCGCCATCTAC,1.23 RPM ratio (pull-down/input)
4,GATGATTGTTCTCCCAGCTGATGAATTGCCCAGTTCGAGTAAACAAATTTTCCTAATCTTTCTGTTCAAGCGCCATCTAC,0.931 RPM ratio (pull-down/input)
5,GATGATTGTTCTCCCAGCTGATGAATTTCTGTGCTCGAGTAAACAAATTTTCCTAATCTTTCTGTTCAAGCGCCATCTAC,0.877 RPM ratio (pull-down/input)
6,GATGATTGTTCTCCCAGCTGATGAATTGTTCGTTTCGAGTAAACAAATTTTCCTAATCTTTCTGTTCAAGCGCCATCTAC,1.15 RPM ratio (pull-down/input)
7,GATGATTGTTCTCCCAGCTGATGAATTGAATGTTTCGAGTAAACAAATTTTCCTAATCTTTCTGTTCAAGCGCCATCTAC,1.01 RPM ratio (pull-down/input)
8,GATGATTGTTCTCCCAGCTGATGAATTAAACTCTTCGAGTAAACAAATTTTCCTAATCTTTCTGTTCAAGCGCCATCTAC,0.825 RPM ratio (pull-down/input)
9,GATGATTGTTCTCCCAGCTGATGAATTATGTGTTTCGAGTAAACAAATTTTCCTAATCTTTCTGTTCAAGCGCCATCTAC,1.51 RPM ratio (pull-down/input)
10,GATGATTGTTCTCCCAGCTGATGAATTTTTTTATTCGAGTAAACAAATTTTCCTAATCTTTCTGTTCAAGCGCCATCTAC,0.953 RPM ratio (pull-down/input)
11,GATGATTGTTCTCCCAGCTGATGAATTAAATTTGTCGAGTAAACAAATTTTCCTAATCTTTCTGTTCAAGCGCCATCTAC,1.06 RPM ratio (pull-down/input)
12,GATGATTGTTCTCCCAGCTGATGAATTCGTGTTTTCGAGTAAACAAATTTTCCTAATCTTTCTGTTCAAGCGCCATCTAC,2.29 RPM ratio (pull-down/input)
13,GATGATTGTTCTCCCAGCTGATGAATTATAAACATCGAGTAAACAAATTTTCCTAATCTTTCTGTTCAAGCGCCATCTAC,2.42 RPM ratio (pull-down/input)
14,GATGATTGTTCTCCCAGCTGATGAATTTTTACTATCGAGTAAACAAATTTTCCTAATCTTTCTGTTCAAGCGCCATCTAC,1.1 RPM ratio (pull-down/input)
15,GATGATTGTTCTCCCAGCTGATGAATTTGGGCCATCGAGTAAACAAATTTTCCTAATCTTTCTGTTCAAGCGCCATCTAC,0.878 RPM ratio (pull-down/input)
16,GATGATTGTTCTCCCAGCTGATGAATTTTGTTGATCGAGTAAACAAATTTTCCTAATCTTTCTGTTCAAGCGCCATCTAC,2.8 RPM ratio (pull-down/input)
